# Experimental data as given in PubChem BioAssay (NCI).
# The panel holds about 79,000 compounds, 15% with a hit somewhere; the sample as a whole holds those more often. Values without a mark were called inactive. Active and inactive are the calls of the source. No stated cut-off is given here; in the data, active means growth inhibition above about 70%; inactive means the rest.
# Tests used:
# [1] = NCI Yeast Anticancer Drug Screen. Data for the rad50 strain (AID 155);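 further: 0% = growth of vehicle-only cultures of the same strain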; settings: S. cerevisiae rad50 strain growth inhibition; at 50.0 µM; hits give high values
# Outline: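 Readout: growth inhibition relative to vehicle-treated cultures. Compound exposure was carried out in a genetically defined yeast strain deficient in DNA damage repair.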
# [2] = NCI Yeast Anticancer Drug Screen. Data for the mec2-1 strain (AID 157); settings: S. cerevisiae mec2-1 strain, at 50.0 µM, hits give high values
# Outline: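 Mutant yeast (mec2-1) grown with compound; growth inhibition relative to vehicle control reported.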
# [3] = NCI Yeast Anticancer Drug Screen. Data for the sgs1 mgt1 strain (AID 161);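 further: 0% = growth of cultures given vehicle only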; settings: S. cerevisiae sgs1 mgt1 strain, at 50.0 µM, hits give high values
# Outline: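 Compounds are added to genetically altered yeast, and growth is compared with cultures given vehicle alone to give percent inhibition.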
# [4] = NCI Yeast Anticancer Drug Screen. Data for the cln2 rad14 strain (AID 165);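 further: 0% = growth equal to vehicle treated cultures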; settings: S. cerevisiae cln2 rad14 strain, at 50.0 µM, hits give high values
# Outline: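 Readout is yeast growth inhibition versus vehicle-treated controls, using a strain with cln2 and rad14 alterations exposed to compound.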
# [5] = NCI Yeast Anticancer Drug Screen. Data for the bub3 strain (AID 167); settings: S. cerevisiae bub3 mutant strain, at 50.0 µM, hits give high values
# Outline: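 Readout: yeast growth inhibition, expressed relative to vehicle-only wells. The test organism is a mutant strain from a panel with lesions in DNA repair or checkpoint genes.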
# [6] = NCI Yeast Anticancer Drug Screen. Data for the mlh1 rad18 strain (AID 175); settings: S. cerevisiae mlh1 rad18 strain growth inhibition; at 50.0 µM; hits give high values
# Outline: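 Genetically defined yeast (DNA repair-deficient) exposed to compounds; growth inhibition determined relative to vehicle.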
SMILES,growth inhibition [1],growth inhibition [2],growth inhibition [3],growth inhibition [4],growth inhibition [5],growth inhibition [6]
O=C(CCC(CCC(=O)c1ccccc1)[N+](=O)[O-])c1ccccc1,3.15%,-10.8%,7.65%,4.55%,14.2%,20.5%
[N-]=[N+]=Nc1ccc(NCCCCCC(=O)ON2C(=O)CCC2=O)c([N+](=O)[O-])c1,72% (active),9.25%,77.7% (active),19.4%,4.7%,67%
CC(=O)/C=C\C1CC2C=CC1C2 (stereo unspecified),-11.6%,-10.2%,3.65%,17.1%,-20.4%,31.6%
CC(=O)C(N=Nc1ccc(S(=O)(=O)NC2NCCC(C)N2)cc1)C(=O)Nc1ccccc1C (stereo unspecified),55.1%,15.8%,48%,25.6%,0.7%,42.5%
C/C(=N\N=C(/C)c1ccc(C)cc1)c1ccc(C)cc1,10.7%,-30.3%,20.1%,6.1%,2.45%,3.7%
CCCCc1ccc2nc3cc4ccccc4cc3nc2c1,12.8%,51.1%,32.6%,-16%,20.6%,7.6%
CCOc1ccc(N2N=C(C)CCC2=O)cc1,6.2%,1.9%,5.15%,-10.6%,6.15%,0.2%
c1ncncn1,7.5%,5.95%,10.1%,3.05%,5.25%,-7.85%
c1ccc2cc3c(cc2c1)Cn1c-3nc2ccccc21,19.4%,-8.7%,13.2%,6.55%,11.4%,27.8%
CC(=O)Nc1c(Cl)cc2c(c1Cl)Cc1cc(N(C)C)ccc1-2,-13.6%,-0.35%,0.5%,6.25%,1.75%,-9.25%
CC(=O)Oc1c(C(OC(C)=O)OC(C)=O)ccc([N+](=O)[O-])c1OC(C)=O,34.1%,28.9%,36.5%,5.5%,9.3%,18.9%
O=C1c2cccc3cc([N+](=O)[O-])cc(c23)C(=O)N1CCNCCNCCNCCN1C(=O)c2cccc3cc([N+](=O)[O-])cc(c23)C1=O,86% (active),89% (active),89.3% (active),90.2% (active),89.2% (active),90.9% (active)
Cn1nc(C(F)(F)C(F)(F)C(F)(F)F)nc1C(F)(F)C(F)(F)C(F)(F)F,12.6%,3.6%,4.45%,-3.75%,-2.15%,10.6%
NC(CS(=O)Cc1ccccc1)C(=O)O (stereo unspecified),0.8%,-1.1%,-0.3%,-29.6%,-2.8%,-6.85%
N#Cc1c2nc3ccccc3nc2n2ccccc12,0.7%,19.4%,-18.9%,1.25%,1.15%,53.8%
C=CCCCCCCCCC(=O)OC,-11.8%,-17.9%,10.2%,-10.5%,-5.1%,-31.4%
COc1c(O)c(O)c2c(c1O)C(=O)c1cc(C)cc(O)c1C2=O,-16.3%,-27%,-22.7%,-8.45%,-30%,-19.4%
O=C1ON=C(c2ccccc2)/C1=C\C=C\c1ccccc1,18.2%,9.9%,1.45%,23.1%,35.6%,14.5%
CCCC1OC(C2CC=CCC2C)OCC1CC (stereo unspecified),-9.25%,6.55%,2.95%,-17.9%,-3.45%,-46%
O=C1C2CCSCN2C(=O)N1c1ccccc1 (stereo unspecified),-41.9%,-14.9%,-7.75%,-15.9%,-1.15%,-19%
CCOC(=O)c1ccc(N=Cc2ccc(N(CCC#N)S(=O)(=O)c3ccccc3)cc2C)cc1,-3.9%,15.1%,-20%,6.95%,2.95%,-3.95%

SMILES,growth inhibition [1],growth inhibition [2],growth inhibition [3],growth inhibition [4],growth inhibition [5],growth inhibition [6]
NC(CCCCNCc1ccccc1O)C(=O)O (stereo unspecified),10%,14.2%,-1.7%,7.45%,20.7%,25.9%
CN(C)S(=O)(=O)c1nc2nc[nH]c(=O)c2[nH]1,-3.2%,-20.4%,-3.8%,-15.9%,-8.55%,-22.9%
CC[n+]1[b-](C(C)(C)C)n(/N=C/C(C)(C)C)[b-](C(C)(C)C)[n+]1CC,0.7%,-13.2%,-19.9%,20.4%,-11.2%,4.95%
CC(=O)OC1C=CC2Oc3ccc(C)cc3C1(C)O2 (stereo unspecified),12.8%,-4.05%,14.4%,28.2%,23.6%,34.9%
Cc1ccc(C(=O)OC2C3(C)CCC(C3)C2(C)C)cc1 (stereo unspecified),15.9%,18.3%,14.3%,-37.2%,10.2%,-0.15%
CCN(CC)CCN(CCN(CC)CC)c1c(OC)cccc1OC,5.8%,-13.2%,9.25%,-14.4%,9.15%,15.8%
CC1(C)OC2COC(CNS(C)(=O)=O)C2O1 (stereo unspecified),12.2%,-12.2%,-9.2%,5.1%,2.85%,28.4%
CC1CCOC(c2ccccc2Cl)O1 (stereo unspecified),-25%,14.1%,-4.55%,-12.1%,-9.3%,5%
CN(C(=O)C1(C(=O)C=[N+]=[N-])CC1)c1ccccc1,-3.8%,-4.4%,-14.8%,1.3%,-2.55%,7.3%
CC1(C)OC2C(C3N(c4ccccc4)CCN3c3ccccc3)OC(n3ccc(=O)[nH]c3=O)C2O1 (stereo unspecified),-37.4%,-5.85%,-8.35%,14.1%,-2.5%,-12.7%
CC(NC(=O)C(N)CC(=O)O)NC(=O)N(C)C(C)(C)C (stereo unspecified),-8.5%,1.75%,2.1%,2.65%,25.4%,-44.2%
S=C(NCc1ccc(Cl)c(Cl)c1)Nc1ccccc1,98% (active),99.2% (active),99% (active),98.2% (active),97.3% (active),98% (active)
CCOC(=O)Nc1nc2ccccc2n1CN1CCN(c2ccccc2)CC1,8.4%,7.75%,-8.7%,21.3%,45.3%,16.9%
O=c1[nH]c(Nc2ccc(Cl)c(C(F)(F)F)c2)nc2nc[nH]c12,17.7%,7.55%,-9.5%,9.9%,8.45%,23.1%
Cc1ccc2c(c1)nc1n2C(c2c(F)cccc2F)SC1 (stereo unspecified),0.15%,-6.45%,26.9%,13.4%,29.3%,-3.7%
Cc1ccc(S(=O)(=O)OCC2OCOC2C2OCOC2CI)cc1 (stereo unspecified),12.2%,3%,2.6%,-9.9%,10.1%,13.2%
CC(=O)CSc1cc(C)c2ccccc2n1,-6.6%,-7.35%,-11.1%,-10.8%,-13.1%,1.05%
CC(C)SCCO,-2.55%,10.2%,7.6%,-9.65%,-26.6%,-13.4%
O=C(NC1CCCCC1)NC12CC3CC(CC(F)(C3)C1)C2,-9.9%,-12.8%,-7.55%,5.65%,-12.1%,6.7%
COC(=O)C(=O)C(/C=N/C(=S)NC1CCCCC1)=C(\O)c1ccc(F)cc1,-32.3%,-24.7%,-8.5%,-5.05%,-15.8%,-2.7%
